Measurements: PubChem BioAssay (NCATS)
Results filed as inconclusive are left out. A number with no mark means an inactive call. Active and inactive are the calls of the source. The call rests on the fitted dose curve; in most records, active means well fitted inhibition curve with a large enough effect; inconclusive means small, poorly fitted or top-dose-only effect; inactive means no such curve, though single readings can be large or run the other way.

assay: Primary qHTS for inhibitors of nuclear receptor binding SET domain protein 2 (NSD2) in an RCH-ACV wild type WT cells (2C) (AID 1645877); conditions: RCH-ACV (leukaemia line) NSD2 WT (2C) viability, CellTiter-Glo, 72 h; series mostly up to 44.9 µM; activity change, negative = cell killing: at the top concentration; further: nearly all actives have a fitted effect of over 70% in size
On the % scale 0 is the no-effect control and ±100 the full control effect; potency means the concentration at half of the fitted maximal effect.

| Compound | activity change, negative = cell killing | Potency | outcome |
| --- | --- | --- | --- |
| CCCN(CCC)C(=O)Cc1c(-c2ccc(Cl)cc2)nc2ccc(Cl)cn12 | -22.9% |  |  |
| c1ccc(CN2CCNCC2)cc1 | -0.356% [at 155 µM] |  |  |
| NC(=O)c1cc([N+](=O)[O-])cc([N+](=O)[O-])c1 | 5.15% |  |  |
| C=CCN1C[C@H](C)N([C@H](c2ccc(C(=O)N(CC)CC)cc2)c2cccc(OC)c2)C[C@H]1C |  | inactive |  |
| O=C(Nc1ccc(Br)cc1)c1cc(Br)cc(Br)c1O | -2.71% |  |  |
| COc1cccc(C(=O)CCN[C@@H](C)[C@H](O)c2ccccc2)c1 |  | 9.44 µM (active) |  |
| C[N+]1(CCF)[C@@H]2CC[C@H]1CC(OC(=O)C(O)(c1ccccc1)c1ccccc1)C2 (some centres undefined) |  |  | inactive |
| CC(=O)C1CCOC1=O (centres undefined) |  |  | inactive |
| COc1cc(CCN)cc(OC)c1OC |  | 41.8 µM (active) |  |
| Oc1ccc(Cl)cc1 | 5.41% |  |  |
| CC1(C)C(C=C(Cl)Cl)C1C(=O)OC(C#N)c1cccc(Oc2ccccc2)c1 (centres undefined) | -6.46% |  |  |
| CC(NC(C)(C)C)C(=O)c1cccc(Cl)c1 (centres undefined) |  | inactive |  |
| O=C1c2ccccc2C(=O)c2ccccc21 | 8.26% [at 17.3 µM] |  |  |
| C=CCC1(C(C)CC)C(=O)NC(=O)NC1=O (centres undefined) | -0.865% |  |  |
| COc1cc(OC)c(OC)cc1C=O | -22.5% [at 91.9 µM] |  |  |
| O=C(O)CCCc1ccc(N(CCCl)CCCl)cc1 |  | inactive |  |
| ClCCN1CCCC1 | 4.09% |  |  |
| CC(C)(N)Cc1ccccc1Cl | 5.61% |  |  |
| CCCOC(=O)c1cncn1C(C)c1ccccc1 (centres undefined) | 5.2% |  |  |
